Laboratory results from ChEMBL document CHEMBL4513216, “Probing the Open Global Health Chemical Diversity Library for Multistage-Active Starting Points for Next-Generation Antimalarials” (ACS Infect Dis, 2020).
About 8,600 (12%) of roughly 69,000 compounds showed an effect of 50% or more. The list comes from a sample in which strong results are over-represented; it also holds similar structures and randomly drawn compounds.

Tested on: Plasmodium berghei
Assay: Screen against P. berghei liver stage (PbLuc), transformed with Luciferase, at 10uM
Type: functional, HepG2
Conditions: tested at 10 uM

Structure (SMILES)	INHIBITION
Cn1ccc(CN2CCC3(CC2)CC(Nc2cnccn2)CO3)n1 (configuration not stated)	46.7%
Cc1c(Cl)cccc1OCC(=O)NC1(C#N)CCSC1 (configuration not stated)	87.2%
Cc1cc(C(F)(F)F)cc(N2C[C@@H](CN3CCOCC3)[C@@H](CO)C2)n1	53.2%
Cc1cc(N[C@H]2CN(CC(C)(C)N3CCOCC3)C[C@@H]2C2CC2)ncn1	35.8%
Cc1cc2c(cc1Cl)C=CC1(CCN(CC(=O)NC3CCCC3)CC1)O2	80%
CCO[C@H]1CO[C@@]2(CCCN(Cc3nc(C)cs3)C2)C1	11.8%
COc1ccc(-c2c(C)nn3c(=N)c(C#N)n[nH]c23)cc1	3.19%
COc1ncccc1NC(=O)C1CCOCC1	43.3%
COC(=O)c1ccc(C(=O)NCc2ccc(Br)cc2)cn1	45.8%
O=C(CC1CCCC1)N1CCC2(CC1)[C@H](O)C[C@@H]2O	33.4%
CNc1cc(CNC(=O)c2cccnc2)nc(-c2ccncc2)n1	27.8%
NC(=O)COc1ccc(CNCc2ccc(Cl)c(F)c2)cc1	0.426%
Cc1noc(C)c1CN1CCn2cc(CN3CCOCC3)nc2C1	-50%
CN1CCO[C@@H]2CN(C(=O)NCc3cccc(F)c3)CC[C@@H]2C1	17.7%
CCNC(=O)[C@@H]1C[C@H](NC(=O)Cc2ccsc2)CN1Cc1ccc(C)o1	24.6%
CN1CC2(CCN(C(=O)c3cccc(-n4cccn4)c3)CC2)OC1=O	12%
CCOCC1CN(Cc2cccs2)Cc2nn(C)cc21 (configuration not stated)	-2.72%
COCCNc1nc(N2CCOCC2)nc2nccnc12	-2.93%
Cc1ccc(C(=O)NS(=O)(=O)Cc2ccon2)c(C)c1	12.8%
O=C(C1CCC1)N1CCC2(CCN(Cc3cccc(F)c3)CC2)CC1	45.7%
Cc1cccc(CN2CCC3(CC2)CN(c2cccnc2)C(=O)CO3)n1	30.3%
O=C1CSc2ccccc2N1Cc1noc(C2CCCO2)n1 (configuration not stated)	7.6%
CCN(c1ccc(C(=O)N2CCCC(C)C2)cc1)S(=O)(=O)CC (configuration not stated)	10.1%
O=C(NCCSCc1ccco1)c1ccc(N2CCOCC2)cc1	17.7%
Cc1cc(C2CCCN(CCCS(C)(=O)=O)C2)n[nH]1 (configuration not stated)	11.9%
CC(=O)NCC1CCN(C(=O)CCOc2ccc(C(C)C)cc2)CC1	-39.35%
Cc1csc(N2CCCN(C(=O)Cn3cncn3)CC2)n1	-52.5%
